Assay results as given in PubChem BioAssay (Tox21).
Values without a mark were called inactive. Results filed as inconclusive are left out. A call without a number means that no potency is given here. Active and inactive are the calls of the source. Unless noted, the call rests on the fitted dose curve; in most records, active means well fitted curve in the direction sought with a large enough effect in the repeat runs; inconclusive means weak or mixed curves; inactive means no such curve, though single readings can be large; an effect the other way counts as inactive or inconclusive.

What was measured:
[1] = target: Thyrotropin receptor (Homo sapiens) (UniProt P16473); experiment: qHTS assay to identify small molecule antagonists of the thyroid stimulating hormone receptor (TSHR) signaling pathway (AID 1259385; calls by dose curve; further: nearly all actives have a fitted effect of over 20% in size)
Thyrotropin receptor (Homo sapiens), sequence (P16473 whole entry, looked up): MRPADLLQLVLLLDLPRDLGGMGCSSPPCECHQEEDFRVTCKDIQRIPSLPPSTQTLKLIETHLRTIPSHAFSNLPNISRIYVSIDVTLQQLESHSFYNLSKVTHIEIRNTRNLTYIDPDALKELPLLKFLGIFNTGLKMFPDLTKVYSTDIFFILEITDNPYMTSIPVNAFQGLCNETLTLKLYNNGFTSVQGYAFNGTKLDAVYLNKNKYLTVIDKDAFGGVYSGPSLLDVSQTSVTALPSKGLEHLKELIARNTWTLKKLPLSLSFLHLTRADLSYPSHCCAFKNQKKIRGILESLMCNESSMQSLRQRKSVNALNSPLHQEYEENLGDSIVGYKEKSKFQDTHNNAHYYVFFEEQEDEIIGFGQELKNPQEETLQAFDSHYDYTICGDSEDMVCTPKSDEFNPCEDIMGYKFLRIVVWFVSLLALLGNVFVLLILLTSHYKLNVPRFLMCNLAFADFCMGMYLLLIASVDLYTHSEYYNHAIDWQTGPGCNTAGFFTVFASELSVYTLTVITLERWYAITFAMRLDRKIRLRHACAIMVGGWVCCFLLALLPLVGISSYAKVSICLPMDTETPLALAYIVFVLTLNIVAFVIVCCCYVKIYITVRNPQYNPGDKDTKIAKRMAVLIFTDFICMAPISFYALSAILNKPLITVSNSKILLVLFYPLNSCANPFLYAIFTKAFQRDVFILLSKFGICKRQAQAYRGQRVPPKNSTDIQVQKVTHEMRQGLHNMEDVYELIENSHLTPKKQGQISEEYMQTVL
Procedure, shortened: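 TSHR-HEK293 cells (800/well) plated 18 h, then compounds with Ro20-1724 and TSH at 1.5 ng/mL final, 30 min at room temperature. cAMP quantified by HTRF (cAMP-d2/anti-cAMP-cryptate, 1 h); 15 concentrations in triplicate.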

[2] = qHTS assay to identify small molecule agonists of the estrogen receptor alpha (ER-alpha) signaling pathway in the presence of an antagonist - cell viability counter screen (AID 1259386);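 further: cells exposed to compounds for 22 h at 37 °C before the viability read; nearly all actives have a fitted effect of over 30% in size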; further: potency means the concentration at half of the fitted maximal effect
Procedure, shortened: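 Fluorescent CellTiter-Fluor viability signal from VM7Luc4E2 cells, with the reagent added during the final hour of a 22hr compound exposure at 37C in the presence of 10.0nM ICI-182,780.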

[3] = target: Progesterone receptor (Homo sapiens) (UniProt P06401); experiment: qHTS assay to identify small molecule antagonists of the progesterone receptor (PR) signaling pathway (AID 1346795; active means well fitted inhibition curve with a large enough effect in the signal ratio in the repeat runs, not every such curve was filed as active; the % refers to the signal ratio)
Progesterone receptor (Homo sapiens), sequence (P06401 whole entry, looked up): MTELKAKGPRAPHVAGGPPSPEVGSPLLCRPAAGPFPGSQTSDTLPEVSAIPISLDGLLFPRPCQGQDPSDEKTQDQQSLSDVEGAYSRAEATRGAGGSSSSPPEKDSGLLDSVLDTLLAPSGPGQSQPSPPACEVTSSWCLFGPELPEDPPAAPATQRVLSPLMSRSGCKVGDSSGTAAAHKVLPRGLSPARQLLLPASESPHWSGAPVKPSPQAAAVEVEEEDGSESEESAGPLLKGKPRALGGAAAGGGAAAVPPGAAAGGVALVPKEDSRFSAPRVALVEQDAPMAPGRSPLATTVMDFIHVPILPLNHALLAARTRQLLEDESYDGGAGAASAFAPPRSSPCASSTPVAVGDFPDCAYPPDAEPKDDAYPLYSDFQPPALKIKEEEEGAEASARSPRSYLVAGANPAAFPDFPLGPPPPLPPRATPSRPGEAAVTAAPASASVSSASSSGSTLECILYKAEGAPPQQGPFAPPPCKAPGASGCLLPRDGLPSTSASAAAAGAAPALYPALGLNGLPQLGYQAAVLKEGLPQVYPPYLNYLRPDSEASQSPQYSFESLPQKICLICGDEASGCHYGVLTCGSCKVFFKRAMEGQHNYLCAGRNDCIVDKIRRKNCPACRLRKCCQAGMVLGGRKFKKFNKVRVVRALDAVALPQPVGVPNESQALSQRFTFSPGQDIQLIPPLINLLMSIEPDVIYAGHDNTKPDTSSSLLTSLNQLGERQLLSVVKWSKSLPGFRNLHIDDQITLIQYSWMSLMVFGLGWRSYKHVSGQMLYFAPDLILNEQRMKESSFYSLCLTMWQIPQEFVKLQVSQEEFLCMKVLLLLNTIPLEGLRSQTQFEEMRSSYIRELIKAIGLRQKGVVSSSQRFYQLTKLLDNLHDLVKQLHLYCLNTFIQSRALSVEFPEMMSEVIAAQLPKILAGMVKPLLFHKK
Procedure, shortened: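 Read-out is fluorescence from the LiveBLAzer B/G FRET substrate, cleaved by a UAS-controlled beta-lactamase in PR-UAS-bla HEK293T cells after 16 hr exposure to compound plus 1 nM promegestone (final), followed by 2 hr at room temperature.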

[4] = qHTS assay to identify small molecule antagonists of the progesterone receptor (PR) signaling pathway - cell viability counter screen (AID 1346798);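 further: HEK293T PR-UAS-bla cells stimulated with the agonist R5020; series mostly up to about 92 µM; nearly all actives have a fitted effect of over 50% in size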
Procedure, shortened: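 HEK293T PR-UAS-bla, 2% charcoal-stripped FBS; 4 hr pre-plate; cpd + R5020, 16 h 37C; LiveBLAzer read first; then CellTiter-Glo 30 min RT, luminescence.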

[5] = qHTS assay to identify small molecule agonists of the progesterone receptor (PR) signaling pathway - cell viability counter screen (AID 1346799; calls by dose curve; further: nearly all actives have a fitted effect of over 45% in size; further: potency means the concentration at half of the fitted maximal effect)
Procedure, shortened: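 Luminescence from CellTiter-Glo, added after the beta-lactamase FRET read in the same wells, gave cytotoxicity in PR-UAS-bla HEK293T cells treated with compounds for 16 hr at 37C.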

[6] = qHTS assay to identify small molecule antagonists of the TGF-beta/Smad signaling pathway - cell viability counter screen (AID 1346824); further: nearly all actives have a fitted effect of over 50% in size
Procedure, shortened: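 SBE-bla HEK 293T cells, incubated overnight, then compound plus 0.25 ng/mL TGF-beta1 (stock added) for 5 hr at 37 C. Viability was read in the same wells by CellTiter-Glo luminescence after 30 min at room temperature.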

[7] = qHTS assay to identify small molecule agonists of the TGF-beta/Smad signaling pathway - cell viability counter screen (AID 1346829); further: top concentration of the series differs between compounds; nearly all actives have a fitted effect of over 45% in size
Procedure, shortened: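 Tox21 qHTS format: SBE-bla HEK 293T cells treated with DMSO-dissolved compounds for 5 hr; CellTiter-Glo luminescence after 30 min at room temperature.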

[8] = qHTS assay to identify small molecule agonists of the TGF-beta/Smad signaling pathway (AID 1346859; active means well fitted activation curve with a large enough effect in the signal ratio in the repeat runs, not every such curve was filed as active; the % refers to the signal ratio; further: series mostly up to about 77 µM)
Procedure, shortened: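 SBE-bla HEK 293T, 4,000 cells/well, plated o/n; cpd in DMSO, 5 hr, 37 C/5% CO2; B/G FRET substrate 2 hr RT; ex 405, em 460/530 nm.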

[9] = target: Thyrotropin-releasing hormone receptor (Homo sapiens) (UniProt P34981); experiment: qHTS assay to identify small molecule antagonists of the thyrotropin-releasing hormone receptor (TRHR) signaling pathway (AID 1346877; active means well fitted inhibition curve with a large enough effect in the repeat runs, not every such curve was filed as active; further: series mostly up to about 51 µM)
Thyrotropin-releasing hormone receptor (Homo sapiens), sequence (P34981 whole entry, looked up): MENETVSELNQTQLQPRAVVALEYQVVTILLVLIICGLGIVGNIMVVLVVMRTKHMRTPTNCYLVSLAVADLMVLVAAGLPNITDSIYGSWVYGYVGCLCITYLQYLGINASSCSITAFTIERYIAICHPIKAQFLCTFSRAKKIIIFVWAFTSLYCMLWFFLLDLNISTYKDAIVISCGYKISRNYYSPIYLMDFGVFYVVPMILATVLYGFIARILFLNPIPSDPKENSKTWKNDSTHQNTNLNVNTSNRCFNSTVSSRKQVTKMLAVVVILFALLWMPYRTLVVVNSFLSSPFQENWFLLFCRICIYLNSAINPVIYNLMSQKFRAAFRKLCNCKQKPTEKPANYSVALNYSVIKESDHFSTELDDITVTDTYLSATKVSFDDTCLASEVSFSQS
Procedure, shortened: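 In this cell-based calcium flux format, HEK293 cells expressing TRHR received test compound for 5 min before the agonist TRH (1 nM final). Dye loading lasted 2 h at 37 °C.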

[10] = target: Thyrotropin-releasing hormone receptor (Homo sapiens) (UniProt P34981); experiment: qHTS assay to identify small molecule agonists of the thyrotropin-releasing hormone receptor (TRHR) signaling pathway (AID 1346891; calls by dose curve; further: series mostly up to about 58 µM)
Procedure, shortened: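 Intracellular calcium rise, read as fluorescence every second for 3 min, served as the agonist signal in dye-loaded HEK293 cells expressing TRHR; each compound ran at 15 concentrations in triplicate.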

[11] = Human pregnane X receptor (PXR) small molecule agonists, qHTS cell viability counter screen (AID 1346977); further: nearly all actives have a fitted effect of over 50% in size
Procedure, shortened: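 PXR-Luc HepG2, 2,000 cells/well, 5% charcoal-stripped FBS; 5hr settle; cpd 24hr, 37C/5% CO2; CellTiter-Fluor at 23hr, read 1hr later (fluorescence).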

[12] = Caspase-3/7 induction in HepG2 cells by small molecules, qHTS assay (AID 1346978); further: nearly all actives have a fitted effect of over 15% in size
Procedure, shortened: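 Wild-type HepG2 cells, 2,000/well, settled 5 hr at 37 C and 5% CO2, then compound-treated for 17 hr; caspase-3/7 activity read by luminescent Caspase-Glo 3/7 after 30 min at room temperature.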

[13] = Caspase-3/7 induction in CHO-K1 cells by small molecules, qHTS cell viability counter screen (AID 1346979); further: nearly all actives have a fitted effect of over 35% in size; further: potency means the concentration at half of the fitted maximal effect
Procedure, shortened: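 Cells (CHO-K1, wild type) are plated at 1,500 per well and incubated 5hr. Test compounds in DMSO are then pinned in, followed by 16hr at 37C and 5% CO2. Viability is read by CellTiter-Fluor fluorescence after 1hr.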

[14] = Caspase-3/7 induction in HepG2 cells by small molecules, qHTS cell viability counter screen (AID 1346981); further: nearly all actives have a fitted effect of over 30% in size; further: potency means the concentration at half of the fitted maximal effect
Procedure, shortened: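 Counter screen for cytotoxicity: HepG2 exposed 16 hr to compounds, then CellTiter-Fluor viability signal (fluorescence, 1 hr reagent incubation).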

[15] = target: Nuclear receptor subfamily 1 group I member 2 (Homo sapiens) (UniProt O75469); experiment: Human pregnane X receptor (PXR) small molecule agonists, qHTS assay (AID 1346982); further: nearly all actives have a fitted effect of over 35% in size; further: potency means the concentration at half of the fitted maximal effect
Nuclear receptor subfamily 1 group I member 2 (Homo sapiens), sequence (O75469 whole entry, looked up): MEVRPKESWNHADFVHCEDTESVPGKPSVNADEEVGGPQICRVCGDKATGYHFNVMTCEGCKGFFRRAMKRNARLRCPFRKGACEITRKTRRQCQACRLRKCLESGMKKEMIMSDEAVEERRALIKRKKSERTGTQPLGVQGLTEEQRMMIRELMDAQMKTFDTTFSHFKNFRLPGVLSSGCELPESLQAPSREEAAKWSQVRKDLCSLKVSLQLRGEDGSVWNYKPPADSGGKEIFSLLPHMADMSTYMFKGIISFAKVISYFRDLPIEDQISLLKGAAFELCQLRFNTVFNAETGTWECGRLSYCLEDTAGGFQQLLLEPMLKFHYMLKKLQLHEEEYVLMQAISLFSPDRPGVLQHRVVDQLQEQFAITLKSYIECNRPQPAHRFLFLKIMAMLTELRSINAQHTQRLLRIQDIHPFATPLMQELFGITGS
Procedure, shortened: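 Luminescence (ONE-Glo, 30 min RT) after 24 hr compound exposure of PXR-Luc HepG2 cells; cells rested 5 hr post-plating in 5% charcoal-stripped FBS medium.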

[16] = Caspase-3/7 induction in CHO-K1 cells by small molecules, qHTS assay (AID 1346980); further: nearly all actives have a fitted effect of over 15% in size
Procedure, shortened: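 Wild-type CHO-K1 cells exposed to compounds for 17hr at 37 C, 5% CO2. Caspase-3/7 activity then measured by Caspase-Glo 3/7 luminescence after 30min at room temperature.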

[17] = target: Progesterone receptor (Homo sapiens) (UniProt P06401); experiment: qHTS assay to identify small molecule agonists of the progesterone receptor (PR) signaling pathway (AID 1346784; calls by dose curve; further: nearly all actives have a fitted effect of over 30% in size)
Procedure, shortened: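 Beta-lactamase reporter read-out: after 16 hr compound treatment at 37C and a further 2 hr at room temperature with LiveBLAzer B/G FRET substrate, fluorescence was measured in PR-UAS-bla HEK 293T cells grown in 2% charcoal-stripped serum.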

[18] = target: Nuclear receptor subfamily 1 group I member 2 (Rattus norvegicus) (UniProt Q9R1A7); experiment: Rat pregnane X receptor (rPXR) activation by small molecules, qHTS assay (AID 1346983); details: rPXR luciferase reporter cells, One-Glo luminescence, 24 h; max activation: hits give high values; further: nearly all actives have a fitted effect of over 20% in size
Nuclear receptor subfamily 1 group I member 2 (Rattus norvegicus), sequence (Q9R1A7 whole entry, looked up): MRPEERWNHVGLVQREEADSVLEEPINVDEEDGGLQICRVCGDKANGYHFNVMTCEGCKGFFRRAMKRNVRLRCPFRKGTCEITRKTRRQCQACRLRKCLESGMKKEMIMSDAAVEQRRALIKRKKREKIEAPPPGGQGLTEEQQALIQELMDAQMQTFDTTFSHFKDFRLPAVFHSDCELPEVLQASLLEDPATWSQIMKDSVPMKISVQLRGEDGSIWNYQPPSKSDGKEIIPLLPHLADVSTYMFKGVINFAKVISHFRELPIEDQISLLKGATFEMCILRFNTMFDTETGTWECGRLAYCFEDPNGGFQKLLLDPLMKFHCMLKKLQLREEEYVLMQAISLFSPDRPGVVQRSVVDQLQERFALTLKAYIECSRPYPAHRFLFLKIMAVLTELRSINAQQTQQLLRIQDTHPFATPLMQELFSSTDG
Procedure, shortened: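 Cell-based rPXR activation assay: rPXR cells, 2,000 per well, rested 5hr at 37 C, then exposed to compounds in DMSO for 24 hr at 37 C. Luciferase activity read by One-Glo luminescence after 30 min at room temperature.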

[19] = target: Nuclear receptor subfamily 1 group I member 2 (Homo sapiens) (UniProt O75469); experiment: Human pregnane X receptor (PXR) activation by small molecules, qHTS assay (AID 1346985); further: nearly all actives have a fitted effect of over 40% in size
Procedure, shortened: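 DPX-2 cells (HepG2 co-transfected with a PXR response element and a CYP3A4-promoter luciferase construct) were seeded at 2,000 per well, rested 5 hr at 37C, then exposed to DMSO-dissolved compounds for 24 hr. Activation was read as luciferase luminescence.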

SMILES | Potency [1] | Potency [2] | Potency [3] | Potency [4] | Potency [5] | outcome [6] | outcome [7] | outcome [8] | outcome [9] | outcome [10] | Potency [11] | Potency [12] | Potency [13] | Potency [14] | Potency [15] | Potency [16] | Potency [17] | max activation [18] [%] | Potency [19]
O=C(O)c1cccc(C(=O)O)c1C(=O)O | inactive | inactive | inactive | inactive | 34.7 µM (active) | inactive | inactive | inactive | inactive | inactive | inactive | inactive | inactive | inactive | inactive |  |  |  | 
C=CC(=O)OCCCCCCCCCC | inactive | inactive | inactive | inactive | inactive |  | inactive | inactive |  | inactive | inactive | inactive | inactive | inactive | inactive | inactive |  |  | 
OCCCO | inactive | inactive | inactive | inactive | inactive |  |  | inactive |  | inactive |  | inactive | inactive | inactive | inactive | inactive |  |  | 
C=Cc1ccc(C=C)cc1 | inactive | inactive |  | inactive | inactive | inactive |  |  | inactive | inactive | inactive | inactive | inactive | inactive | inactive | inactive | inactive |  | 
Cc1c(-c2cccnc2)c2ccccc2n1CCCCC(=O)O | inactive | inactive |  | inactive | inactive | inactive | inactive |  | inactive | inactive |  |  | inactive | inactive | inactive | inactive | inactive |  | 
N#CCCCC(C#N)CCC#N (stereo not drawn) | inactive | inactive | inactive |  | inactive | inactive | inactive | inactive |  |  |  | inactive | inactive | inactive | inactive | inactive |  |  | 
Cc1cc(C)c(C)c(O)c1 | inactive | inactive |  | inactive | inactive | inactive |  | inactive | inactive | inactive | inactive | inactive | inactive | inactive | inactive | inactive | inactive |  | 
CCc1ccc(C(=O)C(C)CN2CCCCC2)cc1 (stereo not drawn) | inactive | inactive | inactive | inactive | inactive | inactive | inactive | inactive | inactive | inactive | inactive | inactive | inactive | inactive |  | inactive |  | -6.71 | inactive
CCOc1ccc2c(c1)C(C)CC(C)(C)N2 (stereo not drawn) | inactive | inactive |  | inactive | inactive | inactive | inactive | inactive | inactive | inactive | inactive | inactive | inactive | inactive | 34.4 µM (active) | inactive | inactive |  | 
CCOc1cc(OCC)c(C(C)=O)cc1OCC | inactive | 21.3 µM (active) |  | inactive | inactive |  | inactive |  | inactive | inactive |  | inactive | 26.8 µM (active) | 42.5 µM (active) | 26.8 µM (active) | inactive | inactive |  | 
CCOC(OCC)OCC | inactive | inactive | inactive | inactive | inactive | inactive |  | inactive |  |  | inactive | inactive | inactive | inactive | inactive |  |  |  | 
